Screening data deposited in PubChem BioAssay by several laboratories.
M1 ag = M1 muscarinic receptor agonism. CHO-M1 cells, Fluo-4 calcium fluorescence, agonist mode; hits give high values. B-score at 10 µM. 3% of 64,000 active. AID 626;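 active = fluorescence rise, raw or as B-score row- and column-corrected plate score, outside the 99.7% band of its plate's samples, either direction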
PLAP activator = activates human placental alkaline phosphatase; purified PLAP enzyme, luminescent substrate read-out; hits give high values; P05187; 1.2% of 96,000 active; activation fold at 20 µM; AID 696; in the data active = activation fold above about 2
Target sequence (P05187 whole entry, looked up): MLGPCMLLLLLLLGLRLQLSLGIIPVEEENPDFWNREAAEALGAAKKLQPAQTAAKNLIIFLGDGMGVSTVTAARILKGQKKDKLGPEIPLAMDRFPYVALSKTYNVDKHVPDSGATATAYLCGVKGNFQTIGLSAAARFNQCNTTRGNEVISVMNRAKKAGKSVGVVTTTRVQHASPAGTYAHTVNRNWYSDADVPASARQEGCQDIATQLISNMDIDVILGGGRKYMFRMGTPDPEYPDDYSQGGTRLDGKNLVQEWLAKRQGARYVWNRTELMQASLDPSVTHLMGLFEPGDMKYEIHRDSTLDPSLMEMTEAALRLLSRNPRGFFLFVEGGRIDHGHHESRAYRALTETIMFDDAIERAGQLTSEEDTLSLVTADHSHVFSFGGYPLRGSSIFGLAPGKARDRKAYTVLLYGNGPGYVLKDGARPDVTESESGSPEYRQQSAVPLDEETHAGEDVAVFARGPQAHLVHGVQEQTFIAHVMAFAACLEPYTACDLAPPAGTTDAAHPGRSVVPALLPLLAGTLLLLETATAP
M1 antag = M1 muscarinic receptor (rat) antagonism; CHO-M1 cells, Fluo-4 calcium, ACh EC80 antagonist mode; hits give low values; B-score at 10 µM; 3.4% of 64,000 active; AID 628;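 active = calcium fluorescence response, raw or row-and-column corrected B-score, differing from the plate sample mean either way at a set confidence level, mostly lower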
Cav32 inh = human Cav3.2 channel inhibition, primary screen. O95180. Cav3.2-expressing cells, Fluo-4 calcium fluorescence FDSS; hits give low values. B-score at 10 µM. 4% of 100,000 active;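 active = single-dose well whose peak fluorescence ratio is a statistical outlier from its plate by either plate-standardised score or position-corrected B-score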
HER2 expr 66K = Her2 kinase expression inhibition; P04626; SKBR-3 HER2 protein level, AlphaScreen, 18-24 h; hits give low values; HER2 level % of control, % at 10 µM; 0.69% of 65,000 active;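 active = HER2 level under 5% of the carrier-only control; inconclusive = no clear call, values can overlap the other calls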;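 note: 100% = DMSO carrier and 0% = 500 nM PU-H71 HSP90 inhibitor; lower value means stronger loss of Her2 protein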
M1 ag confirm = rat M1 muscarinic agonism, confirmation | 19% of 1,700 active | AID 1488 | shares compounds with M1 ag | CHO-M1 cells, Fluo-4 calcium fluorescence, agonist mode; actives lie on both sides | fluorescence change (max-min) at 10 µM;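 active = fluorescence change differs from the solvent-only DMSO control mean at a set confidence level in both duplicate runs; inconclusive = differs from solvent-only control mean in just one of two runs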;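 note: an EC20 dose of acetylcholine follows compound addition during the same imaging run; raw fluorescence intensity difference in instrument units with no normalization to controls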
M4 agonist ctr = rat M4 muscarinic agonism, M1 counter-screen; shares compounds with M1 ag; CHO M4/Gqi5 cells, Fluo-4 calcium fluorescence, agonist mode; actives lie on both sides; fluorescence change (max-min) at 10 µM; 9% of 1,700 active; AID 1741;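 active = fluorescence change differing from the plate's solvent-only control wells at 99.7% confidence in both duplicates, whether higher or lower; inconclusive = differs from solvent controls in only one of two duplicates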
* = called active by the depositor. Rows were chosen to be rich in hits. Some 7.9% of all compounds tested hit in one or more screens of this group.

Results for CCN1C(=O)/C(=C/N2CCc3ccccc32)SC1=S ?
M1 ag: 87*; PLAP activator: 0.8; M1 antag: -1.4; Cav32 inh: -3.2; HER2 expr 66K: 97; M1 ag confirm: 528*; M4 agonist ctr: 491*

What do the screens show for `C=CCOc1cccc(C2C(C(=O)c3ccc(C)o3)=C(O)C(=O)N2c2nccs2)c1` (centres undefined)?
M1 ag: 58*; PLAP activator: 1; M1 antag: 0.33; Cav32 inh: -5.1*; HER2 expr 66K: 99; M1 ag confirm: 834*; M4 agonist ctr: 84*

Results for COc1ccc(OC)c(S(=O)(=O)N2c3cc(F)ccc3CCC2C)c1 (centres undefined) ?
M1 ag: 0.64; PLAP activator: 1.1; M1 antag: 0.62; Cav32 inh: -2.2; HER2 expr 66K: 83

Results for Cc1csc(SCCn2c(N3CCN(c4ccccc4)CC3)nc3c2c(=O)[nH]c(=O)n3C)n1 ?
M1 ag: 5.4*; PLAP activator: 1.3; M1 antag: -2.5*; Cav32 inh: 1.2; HER2 expr 66K: 79; M1 ag confirm: inconclusive; M4 agonist ctr: -57

Results for CCOC(=O)N1CCN(S(=O)(=O)c2cc(OCC(N)=O)c(C)cc2Cl)CC1 ?
M1 ag: 0; PLAP activator: 1.1; M1 antag: 0; Cav32 inh: 0.52; HER2 expr 66K: 64

How did O=C(OCc1ccc2c(c1)OCO2)c1ccc(S(=O)(=O)N2CCCCC2)cc1 do in these assays?
M1 ag: 0.57; PLAP activator: 1.2; M1 antag: -0.11; Cav32 inh: -0.013; HER2 expr 66K: 125

How did CCCCNC(=O)CN(C1CCCCC1)S(C)(=O)=O do in these assays?
M1 ag: -0.011; PLAP activator: 0.6; M1 antag: 0.35; Cav32 inh: 0.26; HER2 expr 66K: 100

Results for CCOC(=O)c1c(C)n(C)c2ccc(OCC(O)Cn3nc(C)cc3C)cc12 (centres undefined) ?
M1 ag: 2.7*; PLAP activator: 1.3; M1 antag: -0.36; Cav32 inh: -1.7; HER2 expr 66K: 114; M1 ag confirm: inconclusive; M4 agonist ctr: -40

Results for CC(=O)c1cccc(NC(=O)C2CCCN(S(=O)(=O)c3cccc4cccnc34)C2)c1 (centres undefined) ?
M1 ag: 6.6*; PLAP activator: 1.2; M1 antag: -0.016; Cav32 inh: 0.34; HER2 expr 66K: 65; M1 ag confirm: -26*; M4 agonist ctr: inconclusive

What do the screens show for `COC(=O)[C@@H]1C[C@@]2(O)[C@@H](O)[C@@H](O)[C@@H](O)C[C@H]2N1CC1CCCCC1`?
Cav32 inh: 0.13

How did O=C(CN(Cc1ccccc1Cl)C(=O)c1ccc(CN2CCOCC2)o1)NCC1CCCO1 (centres undefined) do in these assays?
PLAP activator: 1.3; Cav32 inh: -0.0092

What do the screens show for `Cn1c(C(=O)NCCN2CCc3ccccc3C2)cc2c(=O)n(C)c3ccccc3c21`?
M1 ag: 2.9*; PLAP activator: 1.9; M1 antag: -2; Cav32 inh: 1.3; HER2 expr 66K: 81; M1 ag confirm: inconclusive; M4 agonist ctr: -49

What do the screens show for `Cc1ccc(NC(=O)c2c(Cl)n(C)c3ccccc23)cc1`?
PLAP activator: 1.1

What do the screens show for `O=C(Nc1cc(C(F)(F)F)ccc1N1CCOCC1)c1ccco1`?
M1 ag: -1; PLAP activator: 0.9; M1 antag: -1.2; Cav32 inh: 0.4; HER2 expr 66K: 92

What do the screens show for `CCN(CC)c1ccc2c(c1)OC(N)=C(C#N)C2c1cccnc1` (centres undefined)?
M1 ag: 18*; PLAP activator: 1; M1 antag: -4.6*; Cav32 inh: -11*; HER2 expr 66K: 59; M1 ag confirm: 681*; M4 agonist ctr: 652*

Results for CCOC(=O)Cc1csc(NC(=O)CCCCCN2C(=O)c3ccccc3C2=O)n1 ?
PLAP activator: 1; Cav32 inh: -1.4

What do the screens show for `Cc1cccc(CN2C(=O)N/C(=C/c3cc(C)n(-c4ccccn4)c3C)C2=O)c1`?
PLAP activator: 1; Cav32 inh: 0.23

How did O=C(Cn1ncc2c(=O)oc3ccccc3c21)N1CCCN(Cc2ccccc2F)C1 do in these assays?
M1 ag: 6*; PLAP activator: 1.1; M1 antag: -0.88; Cav32 inh: 0.97; HER2 expr 66K: 100; M1 ag confirm: -10; M4 agonist ctr: -33

How did COc1cc(/C=C(\C#N)c2nc3ccccc3[nH]2)c([N+](=O)[O-])cc1OCc1ccccc1 do in these assays?
PLAP activator: 0.9; Cav32 inh: -1.9

How did Cc1cc(-c2ccco2)c(C#N)c2nc3ccccc3n12 do in these assays?
M1 ag: 11*; PLAP activator: 1; M1 antag: 0.35; Cav32 inh: -0.69; HER2 expr 66K: 89; M1 ag confirm: inconclusive; M4 agonist ctr: 15

How did CC1(C)CCC23CC[C@]4(C)C(OC2=O)(C3C1)[C@H]1O[C@H]1C1[C@@]2(C)CC[C@@H](O)C(C)(C)C2CC[C@]14C (some centres undefined) do in these assays?
Cav32 inh: -1.7

What do the screens show for `N#CC(C(=O)OC1CCCCC1)c1nc2ccccc2nc1N1CCOCC1` (centres undefined)?
M1 ag: 72*; PLAP activator: 1; M1 antag: 4.8*; Cav32 inh: -1.2; HER2 expr 66K: 130; M1 ag confirm: -13; M4 agonist ctr: -26

How did Cc1cc(C)nc(N2CCCC(C(=O)NCCC3=CCCCC3)C2)n1 (centres undefined) do in these assays?
M1 ag: 0.22; PLAP activator: 1; M1 antag: 0.45; Cav32 inh: 0.63; HER2 expr 66K: 100

What do the screens show for `CNS(=O)(=O)c1cnccc1N1CCN(c2cccc(C(F)(F)F)c2)CC1`?
PLAP activator: 1.1; Cav32 inh: 0.067

What do the screens show for `Clc1ccccc1-c1nnc2sc(C3COc4ccccc4O3)nn12` (centres undefined)?
M1 ag: -0.96; PLAP activator: 1.3; M1 antag: 0.04; Cav32 inh: 0.72; HER2 expr 66K: 50

How did O=C(NCc1cccnc1)C1c2ccccc2C(=O)N1Cc1ccco1 (centres undefined) do in these assays?
M1 ag: 11*; PLAP activator: 1.6; M1 antag: 0.02; Cav32 inh: 0.47; HER2 expr 66K: 90; M1 ag confirm: -16; M4 agonist ctr: -19

How did CC1CCCCC1NC(=O)CSc1nnc(CN2CCOCC2)n1C (centres undefined) do in these assays?
M1 ag: 13*; PLAP activator: 0.9; M1 antag: 1; Cav32 inh: -0.22; HER2 expr 66K: 86; M1 ag confirm: -8.8; M4 agonist ctr: -14

What do the screens show for `CS(=O)(=O)N(CC(=O)N1CCCCCC1)c1ccc2c(c1)OCCO2`?
M1 ag: -2.1*; PLAP activator: 0.9; M1 antag: -0.14; Cav32 inh: 0.28; HER2 expr 66K: 85; M1 ag confirm: 22; M4 agonist ctr: -25
